Experiment [1] has as its target RAC-alpha serine/threonine-protein kinase (Homo sapiens) (UniProt P31749). The note with it: at 0.1 µM.
Experiment [2] shares this target. The note with it: at 1 µM.
The target of experiment [3] is RAC-beta serine/threonine-protein kinase (Homo sapiens) (UniProt P31751). The note with it: at 0.1 µM.
The target is the same in experiment [4]. The note with it: at 1 µM.
Experiment [5] addresses RAC-gamma serine/threonine-protein kinase (Homo sapiens) (UniProt Q9Y243). The note with it: at 0.1 µM.
Experiment [6] shares this target. As to conditions: at 1 µM.
Experiment [7] addresses G protein-coupled receptor kinase 6 (Homo sapiens) (UniProt P43250). As to conditions: at 0.1 µM.
Experiment [8] has the same target. The note with it: at 1 µM.
Experiment [9] deals with T1, Rhodopsin kinase GRK7 (Homo sapiens) (UniProt Q8WTQ7).
T1 sequence (whole entry): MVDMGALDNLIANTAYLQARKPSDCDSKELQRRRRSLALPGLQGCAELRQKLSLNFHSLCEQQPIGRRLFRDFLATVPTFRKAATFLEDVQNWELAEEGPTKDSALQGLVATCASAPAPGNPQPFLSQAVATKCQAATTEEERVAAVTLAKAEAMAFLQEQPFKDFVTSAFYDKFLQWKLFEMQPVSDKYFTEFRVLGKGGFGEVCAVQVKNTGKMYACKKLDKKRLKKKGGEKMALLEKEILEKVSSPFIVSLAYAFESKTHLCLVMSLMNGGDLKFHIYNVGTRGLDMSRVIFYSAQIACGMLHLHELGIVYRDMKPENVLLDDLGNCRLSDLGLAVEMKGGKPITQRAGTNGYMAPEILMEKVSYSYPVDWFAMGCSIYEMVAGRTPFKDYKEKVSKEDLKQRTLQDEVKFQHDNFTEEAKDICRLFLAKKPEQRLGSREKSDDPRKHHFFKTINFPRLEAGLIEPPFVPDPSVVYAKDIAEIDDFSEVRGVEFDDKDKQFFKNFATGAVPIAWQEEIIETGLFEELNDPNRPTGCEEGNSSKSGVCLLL
As to conditions: at 0.1 µM.

The target of experiment [10] is T1, Rhodopsin kinase GRK7 (Homo sapiens). The note with it: at 1 µM.

Sequence of RAC-alpha serine/threonine-protein kinase (Homo sapiens) (P31749 whole entry): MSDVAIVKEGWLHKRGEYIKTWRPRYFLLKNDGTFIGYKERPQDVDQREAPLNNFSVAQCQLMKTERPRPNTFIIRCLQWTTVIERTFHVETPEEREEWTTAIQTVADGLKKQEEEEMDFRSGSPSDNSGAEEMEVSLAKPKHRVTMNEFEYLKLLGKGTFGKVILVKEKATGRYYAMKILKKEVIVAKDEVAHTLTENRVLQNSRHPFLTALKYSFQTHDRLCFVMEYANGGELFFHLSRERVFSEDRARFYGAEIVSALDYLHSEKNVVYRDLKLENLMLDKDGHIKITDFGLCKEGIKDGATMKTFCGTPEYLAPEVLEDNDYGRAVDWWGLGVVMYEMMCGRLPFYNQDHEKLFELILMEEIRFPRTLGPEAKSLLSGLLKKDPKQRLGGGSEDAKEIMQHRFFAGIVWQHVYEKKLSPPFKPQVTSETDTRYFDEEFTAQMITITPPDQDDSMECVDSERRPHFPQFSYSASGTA
Sequence of G protein-coupled receptor kinase 6 (Homo sapiens) (P43250 whole entry, looked up): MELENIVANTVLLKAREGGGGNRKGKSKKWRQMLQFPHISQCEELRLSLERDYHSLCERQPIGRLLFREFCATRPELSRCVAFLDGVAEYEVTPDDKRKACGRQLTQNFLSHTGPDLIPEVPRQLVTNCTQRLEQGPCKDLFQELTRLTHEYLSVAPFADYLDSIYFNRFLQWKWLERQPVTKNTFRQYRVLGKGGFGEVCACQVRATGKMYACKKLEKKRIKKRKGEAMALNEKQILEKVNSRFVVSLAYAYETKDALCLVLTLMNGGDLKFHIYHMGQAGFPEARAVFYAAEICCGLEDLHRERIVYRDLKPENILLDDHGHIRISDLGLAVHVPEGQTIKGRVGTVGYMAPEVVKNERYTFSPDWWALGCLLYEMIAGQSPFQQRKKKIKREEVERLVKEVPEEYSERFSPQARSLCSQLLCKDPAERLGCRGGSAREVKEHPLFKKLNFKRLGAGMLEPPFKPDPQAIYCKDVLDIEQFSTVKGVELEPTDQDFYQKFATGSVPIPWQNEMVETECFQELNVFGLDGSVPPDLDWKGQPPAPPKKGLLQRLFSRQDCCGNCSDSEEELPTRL
Sequence of RAC-gamma serine/threonine-protein kinase (Homo sapiens) (Q9Y243 whole entry): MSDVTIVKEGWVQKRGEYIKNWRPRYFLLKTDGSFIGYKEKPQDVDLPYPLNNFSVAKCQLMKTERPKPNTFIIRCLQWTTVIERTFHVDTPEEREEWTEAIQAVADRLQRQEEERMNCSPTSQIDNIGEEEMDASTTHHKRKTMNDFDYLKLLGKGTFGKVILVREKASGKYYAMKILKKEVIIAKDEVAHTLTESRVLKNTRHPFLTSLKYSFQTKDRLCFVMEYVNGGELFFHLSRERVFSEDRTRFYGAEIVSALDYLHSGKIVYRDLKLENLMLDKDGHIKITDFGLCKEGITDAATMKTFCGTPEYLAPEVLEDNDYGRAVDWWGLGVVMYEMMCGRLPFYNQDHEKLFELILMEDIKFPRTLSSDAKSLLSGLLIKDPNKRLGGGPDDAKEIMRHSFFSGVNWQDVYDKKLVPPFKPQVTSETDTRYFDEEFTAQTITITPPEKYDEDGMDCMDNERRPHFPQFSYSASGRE
Sequence of RAC-beta serine/threonine-protein kinase (Homo sapiens) (P31751 whole entry): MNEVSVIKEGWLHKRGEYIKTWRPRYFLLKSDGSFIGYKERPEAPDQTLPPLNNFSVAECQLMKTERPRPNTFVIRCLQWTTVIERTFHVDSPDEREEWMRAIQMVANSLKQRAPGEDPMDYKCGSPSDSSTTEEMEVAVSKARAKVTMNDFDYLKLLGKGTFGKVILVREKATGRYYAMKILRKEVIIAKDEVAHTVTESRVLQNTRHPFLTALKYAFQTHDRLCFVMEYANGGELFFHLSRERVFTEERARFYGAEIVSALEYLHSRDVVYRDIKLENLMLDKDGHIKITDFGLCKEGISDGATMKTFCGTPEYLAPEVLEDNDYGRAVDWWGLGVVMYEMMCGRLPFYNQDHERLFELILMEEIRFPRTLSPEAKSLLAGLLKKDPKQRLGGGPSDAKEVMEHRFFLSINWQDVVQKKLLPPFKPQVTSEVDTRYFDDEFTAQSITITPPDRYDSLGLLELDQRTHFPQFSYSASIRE

One may read the inhibition as the change of the read-out against control, counted positive when it falls. For `CCN1CCC(CC(=O)Nc2n[nH]c3nc(-c4cccs4)c(Br)cc23)CC1`, the inhibition in experiment [1] is -2.05%; in experiment [2], -0.11%; in experiment [3] it was -3.94%; in [4], -1.99%; in experiment [5], -2.82%; in experiment [6], 2.59%. The inhibition in experiment [7] was -0.66%; in [8], -2.54%; in experiment [9] it was -7.57%; in [10] it was -4.43%.
Turning to `CS(=O)(=O)Nc1ccc(N/C=C2\C(=O)Nc3ccccc32)cc1`, the inhibition is -2.28% in [1]; -2.1% in experiment [2]; -3.92% in experiment [3]; -2.28% in [4]; -3.25% in experiment [5]; 1.91% in experiment [6]. For the same molecule, the inhibition in experiment [7] is -1.94%; in [8], 0.5%; in [9], -1.39%; in experiment [10] it was -5.45%.
`CS(=O)(=O)CCNCc1nc(-c2ccc3ncnc(Nc4ccc(F)c(Cl)c4)c3c2)cs1`: the inhibition was 0.62% in experiment [1]; -0.01% in [2]; 0.07% in experiment [3]; 1.1% in experiment [4]; 1.52% in [5]; -0.89% in experiment [6]. In addition, the inhibition was 1.59% in experiment [7], 3.85% in [8], 5.77% in experiment [9] and -4.62% in experiment [10].
`COc1cc2ncn(-c3cc(O[C@@H](C)c4ccccc4Cl)c(C(N)=O)s3)c2cc1OC`: the inhibition was 0.32% in experiment [1]; 1.3% in experiment [2]; 1.65% in experiment [3]; 1.94% in experiment [4]; 1.85% in experiment [5]; 1.32% in [6]. Besides, the inhibition in experiment [7] was 0.89%; in [8], 2.39%; in [9] it was 9.14%; in experiment [10], 4.64%.
Regarding `Fc1cccc(COc2ccc(Nc3ncnc4sc(-c5cccs5)cc34)cc2Cl)c1`, the inhibition is 0.07% in experiment [1]; -0.67% in experiment [2]; -0.49% in experiment [3]; 0.01% in experiment [4]; 0.23% in experiment [5]; 1.25% in experiment [6]. The inhibition in [7] was 1.48%; in experiment [8], 1.31%; in experiment [9], 7.27%; in experiment [10], -0.21%.
`c1cnn2ncc(-c3ccnc(Nc4ccc5c(c4)OCCO5)n3)c2c1`: the inhibition in experiment [1] was determined as 0.86%; in experiment [2] it was 0.95%; in [3], 2.29%; in experiment [4] it was 1.47%; in [5], 1.09%; in experiment [6], 2.1%. Also, the inhibition in experiment [7] turned out to be 7.21%; in experiment [8], 4.01%; in [9], 4.35%; in [10] it was 2.89%.
Regarding `NCc1ccc(-c2nc(-c3ccc(Cl)c(O)c3)c(-c3ccncc3)[nH]2)cc1`, the inhibition in experiment [1] was 0.06%; in experiment [2], 0.47%; in [3], -1.18%; in experiment [4], -0.26%; in experiment [5] it was -0.23%; in [6], 0.68%. Moreover, the inhibition was -0.28% in experiment [7], -0.98% in experiment [8], -2.26% in experiment [9] and 2.84% in [10].
With `NC(=O)c1cccc(Nc2nccc(Nc3cccc4[nH]ncc34)n2)c1`, the inhibition in experiment [1] is -2.33%; in experiment [2], 1.84%; in experiment [3], -3.71%; in experiment [4] it was -1.08%; in experiment [5] it was -2.36%; in experiment [6] it was -1.13%. Further, the inhibition in [7] is -0.32%; in [8], 2.35%; in experiment [9] it was -7.6%; in experiment [10], 5.88%.
Turning to `Nc1ncnc2occ(-c3ccc(NC(=O)Nc4cc(C(F)(F)F)cc(C(F)(F)F)c4)cc3)c12`, the inhibition in experiment [1] was -0.23%; in [2] it was 0.58%; in [3], 1.95%; in experiment [4], 2.09%; in [5] it was 1.26%; in experiment [6] it was 1.13%. Besides, the inhibition in experiment [7] is -2.78%; in experiment [8] it was -6.02%; in experiment [9], -0.71%; in experiment [10], -8.6%.
As for `COc1ccc(-c2nn3ncccc3c2-c2ccnc(Nc3ccc(Cl)c(C(F)(F)F)c3)n2)cc1`, the inhibition in [1] was 0.26%; in experiment [2], 0.27%; in [3] it was 1.16%; in experiment [4], 0.96%; in [5], 3.64%; in experiment [6], -0.03%. Further, the inhibition worked out at 6.26% in experiment [7], 9.79% in [8], 4.07% in experiment [9] and 8.67% in [10].
As to `O=C1NC(=O)C(N2CCc3ccccc32)=C1c1ccc(Cl)cc1`, the inhibition was 1.09% in experiment [1]; 1.67% in [2]; 1.7% in [3]; 2.85% in experiment [4]; 2.52% in experiment [5]; 1.75% in [6]. Moreover, the inhibition in [7] worked out at 0.71%; in experiment [8], 3.31%; in experiment [9] it was 2.29%; in experiment [10], 7.76%.
In the case of `N#Cc1c(NC(=O)c2cccc3ccccc23)sc2c1CCCC2`, the inhibition in experiment [1] stood at 0.5%; in experiment [2], 0.48%; in [3], 1.74%; in experiment [4], 2.41%; in experiment [5], 1.33%; in experiment [6], 1.85%. Besides, the inhibition is 3.58% in [7], 3.47% in [8], 2.52% in [9] and 6.83% in experiment [10].
`O=C(Nc1n[nH]c2nc(-c3ccco3)c(Br)cc12)C1CC1`: the inhibition was determined as 0.59% in experiment [1]; 0.53% in experiment [2]; 2.1% in experiment [3]; 2.15% in [4]; 0.47% in experiment [5]; 1.46% in experiment [6]. For the same molecule, the inhibition in experiment [7] was -0.71%; in experiment [8], -0.55%; in [9] it was 3.55%; in experiment [10], 4.09%.
For the molecule `COc1cccc(-n2ncc3c(N/N=C/c4cccc(F)c4)ncnc32)c1`, the inhibition in experiment [1] was -2.98%; in experiment [2], -3.97%; in experiment [3] it was -2.03%; in [4], -2.75%; in experiment [5] it was -1.82%; in experiment [6], -1.99%. Also, the inhibition in [7] was 3.44%; in experiment [8] it was 0.12%; in [9] it was 1.93%; in experiment [10] it was 10.3%.
For `Nc1nc(-c2ccc3c(c2)C(=Cc2cc(Br)c(O)c(Br)c2)C(=O)N3)cs1`, the inhibition is -2.07% in [1]; -1.22% in [2]; -2.78% in experiment [3]; -0.83% in experiment [4]; -2.54% in [5]; -0.36% in experiment [6]. Moreover, the inhibition in experiment [7] was 0.91%; in experiment [8] it was 10.7%; in experiment [9] it was -6.85%; in [10] it was 22.8%.
As for `NC(=O)c1ccc(-c2nc(-c3ccccn3)c(-c3ccc4c(c3)OCO4)[nH]2)cc1`, the inhibition in experiment [1] came out at 0.43%; in experiment [2], 0.86%; in [3] it was 1.27%; in experiment [4], 1.16%; in [5], 0.75%; in experiment [6], 0.48%. Moreover, the inhibition in experiment [7] stood at 0.64%; in experiment [8], 5.54%; in experiment [9], 1.63%; in experiment [10], 6.3%.
For the molecule `CCc1cccc(NC(=O)Nc2ccc(Oc3ccc4nc(NC(=O)OC)[nH]c4c3)cc2)c1`, the inhibition was 1.36% in [1]; 0.06% in experiment [2]; 1.23% in experiment [3]; 1.45% in experiment [4]; 2.78% in [5]; -0.71% in experiment [6]. For the same molecule, the inhibition in [7] came out at 2.37%; in [8], 2.68%; in [9] it was 4.8%; in experiment [10], 15.6%.

For the origin of these results see ChEMBL document CHEMBL1961873, “Compounds: GSK PKIS; Assays: Nanosyn kinase panel” (2012).
